Experiment [1] is described as follows: A CellTox Green Cytotoxicity Assay to monitor cytotoxicity in HepG2 cells - 0 hour (AID 1224882). Also: nearly all actives have a fitted effect of over 35% in size. In a few lines:
(§1)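 Measurements at 0, 8, 16, 24, 32 and 40 h of treatment captured CellTox Green fluorescence in HepG2 cells that had been co-plated with reagent and preincubated 5 h at 37 C/5% CO2.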

Experiment [2] in a line: A CellTox Green Cytotoxicity Assay to monitor cytotoxicity in HepG2 cells - 32 hour (AID 1224883). Also: nearly all actives have a fitted effect of over 50% in size. Also: potency is read from the fitted curve at half-maximal effect. A digest of the protocol: as §1
Experiment [3] is described as follows: A CellTox Green Cytotoxicity Assay to monitor cytotoxicity in HEK293 cells - 8 hour (AID 1224884). Also: nearly all actives have a fitted effect of over 35% in size. Also: potency is read from the fitted curve at half-maximal effect. A digest of the protocol:
(§2)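 Tox21 screen in HEK293: membrane-impermeant cyanine dye fluoresces on binding dead-cell DNA; compound pinned 5 h post-seeding, plates held at 37 C, signal read repeatedly through 40 h.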

The nature of experiment [4]: qHTS RealTime-Glo MT Cell Viability Assay in HepG2 cells - 16 hour (AID 1224885). Also: nearly all actives have a fitted effect of over 50% in size. Also: potency is read from the fitted curve at half-maximal effect. In a few lines:
(§3)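 Luminescence read-out: viable HepG2 cells reduce a prosubstrate to a NanoLuc substrate, giving a signal proportional to live cell number. Reads taken at 0, 8, 16, 24, 32 and 40 h of compound exposure at 37 C.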
(Quantitative high-throughput screening tests each substance at several concentrations.)

Experiment [5] is described as follows: qHTS RealTime-Glo MT Cell Viability Assay in HEK293 cells - 24 hour (AID 1224886). Also: nearly all actives have a fitted effect of over 50% in size. Also: potency is read from the fitted curve at half-maximal effect. A digest of the protocol: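 Nonlytic real-time viability readout: viable cells convert prosubstrate to NanoLuc substrate, giving luminescence proportional to live cell number. HEK293, 600 cells/well, compound added after 5 h, continuous culture at 37 C.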
Experiment [6] can be described thus: qHTS RealTime-Glo MT Cell Viability Assay in HEK293 cells - 8 hour (AID 1224887). Also: nearly all actives have a fitted effect of over 50% in size. Also: potency is read from the fitted curve at half-maximal effect. A digest of the protocol: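 HEK293 + NanoLuc + prosubstrate, 600 cells/well; 5 h, 37 C/5% CO2; compound 23 nL in DMSO by pintool; 37 C; luminescence read at 0, 8, 16, 24, 32 and 40 h time points.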
A short description of experiment [7]: A CellTox Green Cytotoxicity Assay to monitor cytotoxicity in HEK293 cells - 16 hour (AID 1224888). Also: nearly all actives have a fitted effect of over 35% in size. Also: potency is read from the fitted curve at half-maximal effect. In a few lines: as §2
Experiment [8] is described as follows: qHTS assay to identify small molecule antagonists of the estrogen receptor alpha (ER-alpha) signaling pathway using the BG1 cell line in the presence of 0.1 nM 17-beta-estradiol - cell viability counter screen (AID 1259241). Also: nearly all actives have a fitted effect of over 40% in size. Also: potency is read from the fitted curve at half-maximal effect. In a few lines: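 Live-cell protease activity (CellTiter-Fluor fluorescence, 30 min) was read in the same wells after VM7Luc4E2 cells had been exposed to compounds with 0.1 nM 17beta-estradiol for 22 hr at 37C.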

Experiment [9] addresses Estrogen receptor (Homo sapiens) (UniProt P03372). The experiment in a line: qHTS assay to identify small molecule antagonists of the estrogen receptor alpha (ER-alpha) signaling pathway using the BG1 cell line in the presence of 0.1 nM 17-beta-estradiol (AID 1259244). Also: nearly all actives have a fitted effect of over 50% in size. Also: potency is read from the fitted curve at half-maximal effect. A digest of the protocol: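 Compounds were tested against 0.1 nM (final) 17beta-estradiol in VM7Luc4E2 cells, which express full-length ER-alpha and an ERE-luciferase reporter; luminescence was recorded following 22 h exposure.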

The nature of experiment [10]: qHTS assay to identify small molecule HDAC inhibitors (AID 1259364).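 Also: wild-type HCT-116 cells with endogenous class I/II HDAC activity; top concentration of the series differs between compounds; nearly all actives have a fitted effect of over 45% in size.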 In a few lines: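 Screening used wild-type human colon HCT-116 cells incubated overnight, dosed with compounds for 2 hours, and assayed with a homogeneous luminogenic HDAC I/II reagent for 30 minutes at room temperature.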
Experiment [11] can be described thus: qHTS assay to identify small molecule HDAC inhibitors - cell viability counter screen (AID 1259365). In a few lines: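 HCT-116 (wild type), 1,500 cells/well, overnight 37C/5% CO2; compound in DMSO 2hr; CellTiter-Glo 30min RT; luminescence read.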
The nature of experiment [12]: qHTS assay to identify small molecule antagonists of the sonic hedgehog signaling (Shh) pathway - cell viability counter screen (AID 1259367). Also: nearly all actives have a fitted effect of over 55% in size. Also: potency is read from the fitted curve at half-maximal effect. In a few lines:
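Cytotoxicity was assessed in parallel with Shh reporter activity by measuring live-cell protease fluorescence (CellTiter-Fluor) in NIH/3T3 cells stably carrying Gli1-Luc, treated with compound under conditioned medium stimulation for 23 hr plus 1 hr reagent incubation.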

Experiment [13] in a line: qHTS assay to identify small molecule agonists of the sonic hedgehog signaling (Shh) pathway (AID 1259368; calls by dose curve;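 also: NIH/3T3-derived 3T3Gli1-Luc cells carrying a stable Gli1-driven firefly luciferase reporter; series mostly up to about 92 µM; nearly all actives have a fitted effect of over 15% in size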). In a few lines:
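Hedgehog pathway agonism scored by increased firefly luciferase luminescence in 3T3Gli1-Luc cells treated 24 hr at 37 C; detection used a 30 min room-temperature reagent incubation.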

Experiment [14] is described as follows: qHTS assay to identify small molecule antagonists of the sonic hedgehog signaling (Shh) pathway (AID 1259369; calls by dose curve; also: nearly all actives have a fitted effect of over 45% in size; also: potency is read from the fitted curve at half-maximal effect). A digest of the protocol:
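NIH/3T3 stable Gli1-Luc clone, 2,000 cells/well, 4hr settle; cpd + conditioned medium 24hr; Luc reagent 30min RT; luminescence.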

The nature of experiment [15]: A CellTox Green Cytotoxicity Assay to monitor cytotoxicity in HepG2 cells - 8 hour (AID 1224890). Also: nearly all actives have a fitted effect of over 45% in size. A digest of the protocol:
as §1

The nature of experiment [16]: qHTS assay to identify small molecule agonists of the sonic hedgehog signaling (Shh) pathway - cell viability counter screen (AID 1259366). Also: nearly all actives have a fitted effect of over 50% in size. Also: potency is read from the fitted curve at half-maximal effect. A digest of the protocol: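 CellTiter-Fluor fluorescence read-out, 1 hr at 37C, added after 23hr compound exposure. Cells: 3T3 Gli1-Luc, an NIH/3T3 clone with stably integrated Gli1-Luc reporter, plated 4hr before compound.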
Experiment [17] can be described thus: qHTS RealTime-Glo MT Cell Viability Assay in HepG2 cells - 0 hour (AID 1224889). Also: nearly all actives have a fitted effect of over 50% in size. In a few lines:
as §3

Experiment [18] is described as follows: qHTS assay to identify small molecule antagonists of the androgen receptor (AR) signaling pathway using the MDA cell line in the presence of 0.5 nM R1881 - cell viability counter screen (AID 1259242). Also: nearly all actives have a fitted effect of over 45% in size. Also: potency is read from the fitted curve at half-maximal effect. In a few lines: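 Concentration-response screen of compounds for toxicity in MDA-kb2 reporter cells: 16 hr at 37C with 0.5 nM R1881, endpoint live-cell protease fluorescence measured in the reporter wells.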

In experiment [19] the target is Androgen receptor (Homo sapiens) (UniProt P10275). The experiment in a line: qHTS assay to identify small molecule antagonists of the androgen receptor (AR) signaling pathway using the MDA cell line in the presence of 0.5 nM R1881 (AID 1259243). Also: nearly all actives have a fitted effect of over 50% in size. A digest of the protocol:
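With R1881 held at 0.5 nM (final), compound effects on MMTV-luciferase expression in MDA-kb2 cells were scored by luminescence after a 16 hr, 37C incubation.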

Experiment [20] can be described thus: qHTS assay to identify small molecule phospholipidosis (PLD) inducers (AID 1259344; active = well fitted curve in the direction sought with a large enough effect; an effect the other way counts as inactive or inconclusive). A digest of the protocol:
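Cells (HepG2, 900 per well) attach for 4 h, receive LipidTOX Red and compound together, incubate 24 h at 37 C, are fixed 30 min with paraformaldehyde/Hoechst, then imaged at one site per well.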

Where “and” joins values, the source holds several entries; their conditions need not be identical. Equal entries are not always repeated. Inconclusive results are not listed. Some compounds were tested as several samples or in several runs, with calls that do not always agree. Calls of active or inactive are those of the source. Unless noted, calls follow the shape of the dose curve; as a rule, active = well fitted curve in the direction sought with a large enough effect in the repeat runs; inconclusive = weak or mixed curves; inactive = no such curve, though single readings can be large; an effect the other way counts as inactive or inconclusive.

Chain of Estrogen receptor (Homo sapiens) (P03372 whole entry, looked up): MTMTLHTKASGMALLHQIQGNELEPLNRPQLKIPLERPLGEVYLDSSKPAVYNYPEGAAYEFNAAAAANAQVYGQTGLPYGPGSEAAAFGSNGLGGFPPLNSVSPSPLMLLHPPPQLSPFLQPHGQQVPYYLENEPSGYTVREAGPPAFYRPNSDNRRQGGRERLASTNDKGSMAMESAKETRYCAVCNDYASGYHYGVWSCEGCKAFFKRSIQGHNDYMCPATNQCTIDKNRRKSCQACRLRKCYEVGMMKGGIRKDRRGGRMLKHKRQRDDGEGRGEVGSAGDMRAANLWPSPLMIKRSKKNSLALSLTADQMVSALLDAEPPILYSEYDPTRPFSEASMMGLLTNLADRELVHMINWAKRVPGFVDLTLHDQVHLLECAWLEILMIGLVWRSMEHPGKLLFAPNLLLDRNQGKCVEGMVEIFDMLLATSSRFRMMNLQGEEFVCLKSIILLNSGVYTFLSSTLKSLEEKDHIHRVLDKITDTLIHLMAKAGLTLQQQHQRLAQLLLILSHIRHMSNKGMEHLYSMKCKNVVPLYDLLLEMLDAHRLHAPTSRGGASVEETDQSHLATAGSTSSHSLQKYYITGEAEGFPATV
Chain of Androgen receptor (Homo sapiens) (P10275 whole entry, looked up): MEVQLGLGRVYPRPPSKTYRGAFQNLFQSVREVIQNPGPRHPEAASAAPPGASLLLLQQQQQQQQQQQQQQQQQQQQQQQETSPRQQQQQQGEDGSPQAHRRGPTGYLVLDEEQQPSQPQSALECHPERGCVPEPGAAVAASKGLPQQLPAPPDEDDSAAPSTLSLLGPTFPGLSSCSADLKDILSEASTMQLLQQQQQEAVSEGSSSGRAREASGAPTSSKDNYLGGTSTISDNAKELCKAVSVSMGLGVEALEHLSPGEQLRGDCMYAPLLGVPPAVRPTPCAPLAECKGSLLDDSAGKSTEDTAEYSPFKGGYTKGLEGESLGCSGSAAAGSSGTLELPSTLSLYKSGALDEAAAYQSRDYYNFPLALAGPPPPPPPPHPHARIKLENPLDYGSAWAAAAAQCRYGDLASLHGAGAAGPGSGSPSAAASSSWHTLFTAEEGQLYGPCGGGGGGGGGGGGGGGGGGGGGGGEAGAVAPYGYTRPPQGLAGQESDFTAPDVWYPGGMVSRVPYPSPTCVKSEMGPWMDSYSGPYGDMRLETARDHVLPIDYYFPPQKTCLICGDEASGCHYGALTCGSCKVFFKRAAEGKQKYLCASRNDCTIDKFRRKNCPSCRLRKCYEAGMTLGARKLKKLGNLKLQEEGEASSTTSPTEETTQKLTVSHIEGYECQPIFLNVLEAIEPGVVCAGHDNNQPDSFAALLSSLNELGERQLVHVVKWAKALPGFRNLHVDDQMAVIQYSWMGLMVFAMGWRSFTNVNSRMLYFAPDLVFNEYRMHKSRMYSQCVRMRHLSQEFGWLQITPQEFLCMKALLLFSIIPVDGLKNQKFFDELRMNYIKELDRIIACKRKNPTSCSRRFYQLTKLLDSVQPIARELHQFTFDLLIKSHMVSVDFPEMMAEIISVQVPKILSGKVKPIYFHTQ

As to `CCCCCCCCCCCCCCNCCO`, the Potency result in experiment [1], in experiment [8], in [9], in [10], in experiment [11] and in experiment [12] was “inactive” throughout. Moreover, the Potency entry in experiment [13] and in [14] was “inactive” each time. Also, the Potency in experiment [2] is 7.56 µM (active); in [3], 21.3 µM (active); in experiment [4] it was 19 µM (active); in experiment [5], 15.1 µM (active); in [6], 23.9 µM (active); in experiment [7] it was 21.3 µM (active).

Regarding `CCC(C)C(=O)OC` (centres undefined), the Potency entry in [1], in experiment [2], in [3], in experiment [4], in experiment [5] and in experiment [6] was “inactive” in each case. Moreover, the Potency result in experiment [7], in experiment [15], in [9], in [10], in experiment [11] and in [16] was “inactive” each time. The Potency result in experiment [12], in experiment [13] and in [14] was “inactive” each time.

With `CCCCOCC`, the Potency entry in experiment [1], in [2], in experiment [3], in experiment [4], in experiment [7] and in experiment [17] was “inactive” throughout. In addition, the Potency entry in experiment [15], in experiment [8], in experiment [18], in experiment [19], in experiment [11] and in [16] was “inactive” in each case. Further, the Potency result in experiment [12], in experiment [13] and in experiment [14] was “inactive” throughout.

Regarding `CO[C@H]1C=CO[C@@]2(C)Oc3c(C)c(O)c4c(O)c(cc(O)c4c3C2=O)NC(=O)/C(C)=C\C=C/[C@H](C)[C@H](O)[C@@H](C)[C@@H](O)[C@@H](C)[C@H](OC(C)=O)[C@@H]1C`, the Potency entry in experiment [1], in experiment [2], in experiment [3], in [4], in experiment [5] and in [7] was “inactive” throughout. Moreover, the Potency entry in [15], in [20], in experiment [10] and in experiment [13] was “inactive” throughout. Besides, the Potency was 27.5 µM (active) in experiment [8]; 54.9 µM (active) in experiment [9]; 13.8 µM (active) in [16]; 15.5 µM (active) in experiment [12]; 13.8 µM (active) in [14].

Regarding `CSc1ccc2c(c1)N(CCC1CCCCN1C)c1ccccc1S2` (centres undefined), the Potency result in experiment [1], in experiment [10], in [11] and in [13] was “inactive” in each case. Further, the Potency was 34.5 µM (active) and 23.9 µM (active) in [2]; 34.5 µM (active) in experiment [3]; 54.7 µM (active) and 23.9 µM (active) in experiment [4]; 15.4 µM (active) in [5]; 19.4 µM (active) in experiment [6]; 30.8 µM (active) in [7]. The Potency in experiment [18] is 54.3 µM (active); in [9] it was 54.3 µM (active) and inactive; in [16], 15.3 µM (active) and 29.8 µM (active); in [12], 21.6 µM (active) and 29.8 µM (active); in experiment [14], 5.43 µM (active) and 11.9 µM (active).

Turning to `CC1=C(/C=C/C(C)=C/C=C/C(C)=C\C=O)C(C)(C)CCC1`, the Potency result in experiment [1], in experiment [2], in experiment [3], in experiment [4], in experiment [6] and in [17] was “inactive” each time. The Potency entry in [15], in [8], in experiment [18], in experiment [10], in experiment [11] and in experiment [13] was “inactive” each time. The Potency in experiment [14] is 25.8 µM (active).

With `C=C(c1ccc(C(=O)O)cc1)c1cc2c(cc1C)C(C)(C)CCC2(C)C`, the Potency result in [1], in [3], in experiment [4], in [6], in [17] and in [15] was “inactive” each time. The Potency entry in experiment [8], in experiment [18], in experiment [20], in experiment [10], in experiment [11] and in experiment [16] was “inactive” in each case. The Potency entry in experiment [12], in experiment [13] and in experiment [14] was “inactive” in each case. In addition, the values for the Potency in experiment [2] and in experiment [9] were 43.6 µM (active) and 12.2 µM (active), respectively.

The values above are taken from PubChem BioAssay (Tox21).
